Experimental data from PubChem BioAssay.
Several values for one entry are separate records, joined by “and”; a condition that tells them apart may be missing. Equal entries are not always repeated. Activity calls are given as the source filed them. Unless noted, no stated cut-off is given here; in the data, active means parasite load remaining mostly below about 12% (no sharp cut-off); inactive means mostly above about 10%.

Columns and labels:
[1] = compounds altering viability of human ES cells (AID 493140; call rule not given here;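 further: cells exposed to compounds for four days before counting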); details: human embryonic stem cell survival screen; stronger effect = higher value
[2] = P. berghei load reduction in hepatocytes – cell-based, HepG2, luciferase luminescence, HepG2 viability, primary screen (AID 624349);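 further: 100% = mean of DMSO negative control wells on the same plate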; details: P. berghei liver stage in HepG2, luciferase luminescence, concentration not given here; parasite load remaining: stronger effect = lower value; viability: measured here: HepG2 viability without parasites
[3] = Wnt pathway potentiators raising nuclear beta-catenin – imaging, WNT3A-conditioned medium, mouse C2C12, NPC library, primary screen (AID 1117326; in the data active means nuclear beta-catenin stimulation mostly above about 4.2%, no sharp cut-off; inactive means mostly below about 10%); details: stronger effect = higher value
[4] = stimulators of insulin release from INS-1E, primary screen, cell-based, 5 mM glucose, NPC library (AID 1117329;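 active means compound raises insulin release from rat beta cells at 5 mM glucose, no numeric limit stated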); details: rat INS-1E insulin secretion, at 10 µM, stronger effect = higher value
[5] = growth inhibition of GSK3B-pretreated HCT116 cells – cell-based, CellTiter-Glo, 0.2 to 20 µM (AID 1117336;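 active means compounds lowering colon cancer cell viability after pretreatment blocking the GSK3B kinase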); details: HCT116 viability after GSK3B inhibitor, at 20 µM, stronger effect = higher value
[6] = inhibition of endothelial tube formation, primary screen, imaging, VEGF stimulated, CD31 staining, tube area, NPC library (AID 1117340;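 active means compound that reduces growth-factor-driven endothelial tube area in a mixed cell culture, no cutoff stated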); details: VEGF-stimulated ADSC/ECFC co-culture, at 10 µM, stronger effect = higher value
[7] = GLP1 release stimulators, primary, NCI-H716, NPC library (AID 1117341;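 active means compound raises GLP1 secretion from the human gut endocrine cells, with no numeric limit stated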); details: NCI-H716 cells, at 10 µM, stronger effect = higher value
[8] = HCT116 colon cancer cell growth inhibition, primary screen, CellTiter-Glo luminescence, NPC library (AID 1117342;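 active means compounds that lower survival of HCT116 colon cancer cells in the luminescence readout, no numeric limit stated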); details: at 20 µM (top of the series)
[9] = reduced SW480 viability measured with CellTiter-Glo, NPC library, primary (AID 1117343;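 active means compounds that lower viability of the colon cancer cells in the luminescence readout, with no numeric limit stated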); details: CellTiter-Glo luminescence; at 20 µM (top of the series) unless noted
[10] = NPC library primary testing for decreased DLD-1 cell viability via CellTiter-Glo (AID 1117346;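 active means compounds that lower survival of DLD-1 colon cancer cells in the luminescence readout, no cutoff given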); details: DLD-1 viability, CellTiter-Glo luminescence; at 20 µM (top of the series)
[11] = EMT-state selective cytotoxicity in co-culture – imaging, PC-3E GFP, TEM4-18 mCherry, primary screen (AID 1345086;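 active means compounds killing one labelled cell type while sparing the other, by normalised counts and ratio limits, not self-fluorescent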;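 on all read-outs here: cells exposed to compound for 72 h before imaging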;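 on red/green cell ratio (normalised): normalised mesenchymal count divided by normalised epithelial count so high means epithelial killing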); details: PC-3E GFP / TEM4-18 mCherry co-culture, imaging cell counts, at 1 µM; for red/green cell ratio (normalised): actives lie on both sides, counts scaled to control wells, 1 = unselective
[12] = viability loss with induced miR-34 in A549 – imaging, A549 dox-inducible miR-34, nuclei and caspase counts, primary screen (AID 1347080;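 active means compounds whose cell count with miR-34 switched on is under 0.7 times the count with it off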); details: A549 miR-34 inducible, Hoechst nuclei count, 48 h
[13] = MELAS cybrid and Rieske KO viability enhancers – cell-based, MELAS cybrids, Rieske KO mouse fibroblasts, CellTiter-Glo, primary screen (AID 1508586;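 active means mean z-score across replicates of 1.96 or higher in either the MELAS or the Rieske mutant cell line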;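 further: z relative to plate mean and SD of compound and empty wells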); details: low glucose
[14] = target: NAD(+) hydrolase SARM1 (Homo sapiens) (UniProt Q6SZW1); assay: blocking NAD cleavage by SARM1 SAM-TIR – cell lysate, NAD-Glo luminescence (AID 1508614;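 active means compound whose remaining NAD level is above about 45 nM, limit read from the data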); details: SAM-TIR HEK293T lysate NADase, at 1 µM, stronger effect = higher value
[15] = measured here: epithelial PC-3E GFP cell survival
[16] = measured here: mesenchymal TEM4-18 mCherry cell survival
[17] = stronger effect = lower value, cell number ratio, induced over uninduced
[18] = measured here: relative caspase fold change +Dox/-Dox
[19] = measured here: total cells with miR-34 induction, stronger effect = lower value
[20] = measured here: total cells without miR-34 induction
[21] = MELAS cybrid survival, CellTiter-Glo 48 h, stronger effect = higher value
[22] = Rieske KO mouse fibroblast survival, CellTiter-Glo 72 h

Sequence of NAD(+) hydrolase SARM1 (Homo sapiens) (Q6SZW1 whole entry, looked up): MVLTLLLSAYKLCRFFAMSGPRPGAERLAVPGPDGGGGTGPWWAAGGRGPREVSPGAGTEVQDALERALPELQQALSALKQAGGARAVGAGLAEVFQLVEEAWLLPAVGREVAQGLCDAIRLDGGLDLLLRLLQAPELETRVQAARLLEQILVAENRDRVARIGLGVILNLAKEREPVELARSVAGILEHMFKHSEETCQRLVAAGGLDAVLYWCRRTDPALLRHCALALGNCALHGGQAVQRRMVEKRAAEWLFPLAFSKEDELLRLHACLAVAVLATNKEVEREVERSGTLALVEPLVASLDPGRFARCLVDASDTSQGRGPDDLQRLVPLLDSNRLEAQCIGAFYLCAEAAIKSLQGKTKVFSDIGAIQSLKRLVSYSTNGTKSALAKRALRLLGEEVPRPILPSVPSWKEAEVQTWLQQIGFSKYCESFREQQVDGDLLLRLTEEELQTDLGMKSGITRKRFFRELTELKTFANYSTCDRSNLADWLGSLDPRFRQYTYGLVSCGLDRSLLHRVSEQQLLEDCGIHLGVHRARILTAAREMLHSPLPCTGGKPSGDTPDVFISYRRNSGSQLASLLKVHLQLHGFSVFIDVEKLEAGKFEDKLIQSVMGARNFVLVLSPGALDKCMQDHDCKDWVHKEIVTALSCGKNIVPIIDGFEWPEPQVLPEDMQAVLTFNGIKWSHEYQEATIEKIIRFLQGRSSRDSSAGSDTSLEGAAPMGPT

NCCc1ccn[nH]1
survival [1]: 17.5 (inactive) | parasite load remaining [2]: 35.3% (inactive) and 97.6% (inactive) | viability [2]: 49.8% and 93.1% | nuclear beta-catenin stimulation ([3]; at 10 µM): 1% (inactive) | nuclear beta-catenin stimulation ([3]; stimulation, at 2 µM): 0.9% | insulin secretion stimulation [4]: -1.5% (inactive) | viability decrease [5]: -5% (inactive) | tube area decrease [6]: -21.4% (inactive) | GLP1 secretion stimulation [7]: 1.1% (inactive) | inhibition of viability [8]: -8.9% (inactive) | viability decrease (inhibition) [9]: 12.5% (inactive) | viability decrease (inhibition) [10]: -9.4% (inactive) | red/green cell ratio (normalised) [11]: 0.76 (inactive) | normalised cell number [11, 15]: 1.25 | normalised cell number [11, 16]: 0.95 | fold change [12, 17]: 0.91 (inactive) | fold change [12, 18]: 1.36 | cell count [12, 19]: 9040 | cell count [12, 20]: 9920 | z-score [13, 21]: 0.417 (inactive) | z-score [13, 22]: 0.115 | remaining NAD [14]: 10 nM (inactive)

CC(C)COC(=O)c1ccc(N)cc1
nuclear beta-catenin stimulation ([3]; at 10 µM): 0.2% (inactive) | nuclear beta-catenin stimulation ([3]; stimulation, at 2 µM): 0.4% | insulin secretion stimulation [4]: -1.9% (inactive) | viability decrease [5]: -5.95% (inactive) | tube area decrease [6]: 0.5% (inactive) | GLP1 secretion stimulation [7]: 0.9% (inactive) | inhibition of viability [8]: 6.2% (inactive) | viability decrease (inhibition) [9]: 61.3% (active) | viability decrease (inhibition) [10]: 12.5% (inactive) | red/green cell ratio (normalised) [11]: 1.09 (inactive) | normalised cell number [11, 15]: 0.86 | normalised cell number [11, 16]: 0.93 | fold change [12, 17]: 0.964 (inactive) | fold change [12, 18]: 0.986 | cell count [12, 19]: 8750 | cell count [12, 20]: 9080 | remaining NAD [14]: 10 nM (inactive)

CCCCCCC[N+](CC)(CC)CCCCc1ccc(Cl)cc1
survival [1]: 0.5 (inactive) | parasite load remaining [2]: 34.3% (inactive) and 96.8% (inactive) | viability [2]: 48.5% and 90.6% | nuclear beta-catenin stimulation ([3]; at 10 µM): 1.5% (inactive) | nuclear beta-catenin stimulation ([3]; stimulation, at 2 µM): 0.5% | insulin secretion stimulation [4]: 1% (inactive) | viability decrease [5]: 95.1% (active) | tube area decrease [6]: 83.4% (active) | GLP1 secretion stimulation [7]: 7.2% (inactive) | inhibition of viability [8]: 79.1% (active) | viability decrease (inhibition) [9]: 60.9% (active) | viability decrease (inhibition) [10]: 75.4% (active) | red/green cell ratio (normalised) [11]: 0.92 (inactive) | normalised cell number [11, 15]: 0.97 | normalised cell number [11, 16]: 0.89 | fold change [12, 17]: 0.718 (inactive) | fold change [12, 18]: 1.54 | cell count [12, 19]: 6720 | cell count [12, 20]: 9350 | z-score [13, 21]: -3 (inactive) | z-score [13, 22]: -0.71

CCN1C(=O)NC(c2ccccc2)C1=O (centres undefined)
survival [1]: 2.42 (inactive) | parasite load remaining [2]: 83.9% (inactive) | viability [2]: 100% | nuclear beta-catenin stimulation ([3]; at 10 µM): -2.4% (inactive) | nuclear beta-catenin stimulation ([3]; stimulation, at 2 µM): -0.9% | insulin secretion stimulation [4]: -1% (inactive) | viability decrease [5]: -5.5% (inactive) | tube area decrease [6]: -23% (inactive) | GLP1 secretion stimulation [7]: 7% (inactive) | inhibition of viability [8]: -1% (inactive) | viability decrease (inhibition) [9]: 2.2% (inactive) | viability decrease (inhibition) [10]: 8.6% (inactive) | red/green cell ratio (normalised) [11]: 0.92 (inactive) | normalised cell number [11, 15]: 1.08 | normalised cell number [11, 16]: 1 | fold change [12, 17]: 0.858 (inactive) | fold change [12, 18]: 1.11 | cell count [12, 19]: 8830 | cell count [12, 20]: 10300 | z-score [13, 21]: 0.723 (inactive) | z-score [13, 22]: 0.79 | remaining NAD [14]: 10 nM (inactive)

CC(C)(C)CC(C)(C)c1cc(Cc2cc(C(C)(C)CC(C)(C)C)cc(-n3nc4ccccc4n3)c2O)c(O)c(-n2nc3ccccc3n2)c1
nuclear beta-catenin stimulation ([3]; at 10 µM): 3.9% (inactive) | nuclear beta-catenin stimulation ([3]; stimulation, at 2 µM): 2.5% | insulin secretion stimulation [4]: 1.7% (inactive) | viability decrease [5]: 9.1% (inactive) | tube area decrease [6]: -10.3% (inactive) | GLP1 secretion stimulation [7]: 3.4% (inactive) | inhibition of viability [8]: 1.9% (inactive) | viability decrease (inhibition) [9]: -54% (inactive) | viability decrease (inhibition) [10]: 7.4% (inactive) | red/green cell ratio (normalised) [11]: 0.81 (inactive) | normalised cell number [11, 15]: 1.28 | normalised cell number [11, 16]: 1.04 | fold change [12, 17]: 0.928 (inactive) | fold change [12, 18]: 0.844 | cell count [12, 19]: 9130 | cell count [12, 20]: 9830 | remaining NAD [14]: 10 nM (inactive)

Cc1c(N)c(=O)n(-c2ccccc2)n1C
survival [1]: 19.6 (inactive) | parasite load remaining [2]: 27.9% (inactive) and 86.5% (inactive) and 114% (inactive) | viability [2]: 47% and 66.5% and 89.3% | nuclear beta-catenin stimulation ([3]; at 10 µM): 1.1% (inactive) | nuclear beta-catenin stimulation ([3]; stimulation, at 2 µM): 1.8% | insulin secretion stimulation [4]: -0.3% (inactive) | viability decrease [5]: -9.25% (inactive) | tube area decrease [6]: -13.4% (inactive) | GLP1 secretion stimulation [7]: 1.1% (inactive) | inhibition of viability [8]: -5.1% (inactive) | viability decrease (inhibition) [9]: 45.9% (inactive) | viability decrease (inhibition) [10]: 10.9% (inactive) | red/green cell ratio (normalised) [11]: 0.99 (inactive) | normalised cell number [11, 15]: 1.14 | normalised cell number [11, 16]: 1.13 | fold change [12, 17]: 0.844 (inactive) | fold change [12, 18]: 1.06 | cell count [12, 19]: 8260 | cell count [12, 20]: 9790 | z-score [13, 21]: -0.073 (inactive) | z-score [13, 22]: -0.119

CC(=O)N[C@@H](CC(C)C)C(=O)O
survival [1]: 3.17 (inactive) | parasite load remaining [2]: 73.5% (inactive) and 218% (inactive) | viability [2]: 98.8% and 70.6% | nuclear beta-catenin stimulation ([3]; at 10 µM): 0% (inactive) | nuclear beta-catenin stimulation ([3]; stimulation, at 2 µM): 1.3% | insulin secretion stimulation [4]: -1% (inactive) | viability decrease [5]: -27.2% (inactive) | tube area decrease [6]: -4.7% (inactive) | GLP1 secretion stimulation [7]: -1.9% (inactive) | inhibition of viability [8]: -7.5% (inactive) | viability decrease (inhibition) [9]: 28% (inactive) | viability decrease (inhibition) [10]: -12.9% (inactive) | red/green cell ratio (normalised) [11]: 0.81 (inactive) | normalised cell number [11, 15]: 1.12 | normalised cell number [11, 16]: 0.91 | fold change [12, 17]: 0.893 (inactive) | fold change [12, 18]: 1.09 | cell count [12, 19]: 9170 | cell count [12, 20]: 10300 | z-score [13, 21]: 0.637 (inactive) | z-score [13, 22]: -0.175

NCCNCCNCCN
parasite load remaining [2]: 41.3% (inactive) | viability [2]: 163% | nuclear beta-catenin stimulation ([3]; at 10 µM): 0.6% (inactive) | nuclear beta-catenin stimulation ([3]; stimulation, at 2 µM): 0.7% | insulin secretion stimulation [4]: 0.4% (inactive) | viability decrease [5]: 0.25% (inactive) | tube area decrease [6]: -7.4% (inactive) | GLP1 secretion stimulation [7]: -0.1% (inactive) | inhibition of viability [8]: 4.7% (inactive) | viability decrease (inhibition) [9]: -40.9% (inactive) | viability decrease (inhibition) [10]: 3.2% (inactive) | red/green cell ratio (normalised) [11]: 0.86 (inactive) | normalised cell number [11, 15]: 1.02 | normalised cell number [11, 16]: 0.88 | fold change [12, 17]: 0.908 (inactive) | fold change [12, 18]: 4.46 | cell count [12, 19]: 11700 | cell count [12, 20]: 12900 | remaining NAD [14]: 10 nM (inactive)

O=C(Nc1ccc(C(=O)O)c(O)c1)c1ccccc1
parasite load remaining [2]: 47.9% (inactive) | viability [2]: 101% | nuclear beta-catenin stimulation ([3]; at 10 µM): 0.3% (inactive) | nuclear beta-catenin stimulation ([3]; stimulation, at 2 µM): 0.4% | insulin secretion stimulation [4]: -1.2% (inactive) | viability decrease [5]: 1.7% (inactive) | tube area decrease [6]: 7.2% (inactive) | GLP1 secretion stimulation [7]: -0.4% (inactive) | inhibition of viability [8]: -1.1% (inactive) | viability decrease (inhibition) [9]: 74.5% (active) | viability decrease (inhibition) [10]: 0.8% (inactive) | red/green cell ratio (normalised) [11]: 1.04 (inactive) | normalised cell number [11, 15]: 0.89 | normalised cell number [11, 16]: 0.92 | fold change [12, 17]: 0.856 (inactive) | fold change [12, 18]: 5.2 | cell count [12, 19]: 11700 | cell count [12, 20]: 13700 | remaining NAD [14]: 10 nM (inactive)
